The experiment deals with AAK1. As to conditions: concentration: 1 μM, replicates: in singlicate; n = 1.
With `CCCCc1nn2ncccc2c1-c1ccnc(NC2CC2)n1` [GW684374], the “%Inh” value turned out to be 14%.
The same measure for `COC(=O)C(NC(=O)NC1CCN(c2ccnc(Nc3ccc(F)cc3)n2)C1)c1ccccc1` (stereo not shown) [GSK1379712]: 5%; for `O=c1cc(N2CCOCC2)nc2n(Cc3ccccc3F)ccn12` [GSK2297428]: 5%; for `COc1cc2ncnc(Nc3cccc(Br)c3)c2cc1OC.Cl` [GI230329]: 13%.
The same measure for `CS(=O)(=O)Cc1ccc(Nc2nccc(-c3c(-c4cccc(NC(=O)C5CCCCC5)c4)nn4ncccc34)n2)cc1` [GSK350559]: 0%; for `Cc1cnc(N)c(/C=C/c2cncc(C(=O)NCCc3ccc(Cl)cc3Cl)c2)c1.Cl` [GSK190937]: 19%; for `CS(=O)(=O)CCNCc1nc(-c2ccc3ncnc(Nc4ccc5c(cnn5Cc5ccccc5)c4)c3c2)cs1.Cl.Cl` [GW569716]: 0%.
The figure for `CC[C@@H]1CO[C@H](C(=O)Nc2ccccc2)CN1c1cc(-c2ccc3c(N)n[nH]c3c2)nc(NC)n1` [GSK2376236] is 19%; for `CC(=O)c1c(C)c2cnc(Nc3ccc(N4CCNCC4)cn3)nc2n(C2CCCC2)c1=O` it is 0%; for `COc1ccc(-c2coc3ccc(-c4nnc(C)o4)cc23)cc1` it is 0%.
In the case of `Cc1c(Cn2c(C)c(C)n3c(=O)cc(N4CCOCC4)nc23)cccc1C(F)(F)F` [GSK2328680], the “%Inh” value was 0%.
Consider `CNc1cc(-c2ccc3c(N)n[nH]c3c2)nc(N)n1` [GSK2224810], for which the “%Inh” value is 64%.
Consider `Cc1ccc(NC(=O)c2ccc(Cl)cc2)cc1-c1ccc(C(=O)Nc2ccncc2)cc1` [GSK1398467], for which the “%Inh” value amounted to 8%.
With `CCn1c(-c2ccccc2)nc2cnccc21` [SB-733416], the “%Inh” value was 0%.
`CN1c2ccc(-c3ccc(C(N)=O)cc3)cc2-c2[nH]ncc2S1(=O)=O`: the “%Inh” value is given as 39%.
In the case of `CS(=O)(=O)CCNCc1nc(-c2ccc3ncnc(Nc4ccc(OCc5ccccc5)c(Cl)c4)c3c2)cs1.Cl` [GW582764], the “%Inh” value is 0%.
Regarding `COC(=O)c1cccc(NC(=O)NC2CCN(c3ccnc(Nc4ccc(OC)cc4)n3)C2)c1` (stereo not shown) [GSK1379746], the “%Inh” value was determined as 18%.
`NS(=O)(=O)c1cccc(N/C=C2\C(=O)Nc3ccc(S(=O)(=O)Cc4c(Cl)cccc4Cl)cc32)c1` [GSK398099]: the “%Inh” value was determined as 31%.
On to `CC(=O)c1cccc(NC(=O)NC2CCN(c3ccnc(Nc4ccc(F)cc4)n3)C2)c1` (stereo not shown) [GSK1379710], for which the “%Inh” value is listed as 16%.
The figure for `O=C1NC(=O)C(c2ccc(Cl)cc2)=C1Nc1cccc(Cl)c1` [SB-317651] is 0%; for `Cc1ccc(-c2nc(Nc3ccncc3)c3ccccc3n2)s1` [GSK189015] it is 12%; for `Cn1cnc2c(N)ncnc21` [SKF-97623] it is 0%.
The same measure for `CNc1nc(-c2ccc3c(N)n[nH]c3c2)cc(N2C[C@@H](C(=O)NC3CCCCC3)OC[C@H]2C)n1` [GSK2375584]: 40%; for `O=C(Nc1n[nH]c2nc(-c3ccco3)c(Br)cc12)C1CCN(Cc2ccccc2)C1.O=C(O)[C@H](O)[C@@H](O)C(=O)O` (stereo not shown) [SB-742034]: 29%.
As for `COc1ccc(Nc2nccc(NCCNC(=O)Nc3cc(C)ccc3C)n2)cc1` [GSK1379899], the “%Inh” value is 0%.
`CC(C)c1cc(-c2ccc3c(N)n[nH]c3c2)nc(N)n1` [GSK2250882]: the “%Inh” value was determined as 53%.
As to `O=C(Nc1n[nH]c2nc(-c3cccs3)c(Br)cc12)C1CCCC1` [SB-743341], the “%Inh” value was 0%.
Consider `O=C1NC(=O)C(c2ccc(Cl)cc2)=C1Nc1ccc(O)cc1` [SB-340867], for which the “%Inh” value is listed as 3%.
The same measure for `COc1ccc(Nc2nccc(N3CCC(NC(=O)C(C)c4ccc(Cl)cc4)CC3)n2)cc1` (stereo not shown) [GSK1379812]: 23%; for `CC(C)c1ccc(O)cc1Nc1ccnc2ccc(C(F)(F)F)cc12` [GW482059]: 0%; for `CCn1c(-c2c(N)noc2C)nc2cnccc21` [SB-737856]: 0%.
The figure for `COc1ccc(Nc2nccc(N3CCC(NC(=O)C(C)c4ccc(Cl)cc4)C3)n2)cc1` (stereo not shown) [GSK1379735] is 14%; for `O=c1cc(N2CCOCC2)nc2n(Cc3cccc(Cl)c3Cl)c3ccccc3n12` [GSK2299009] it is 31%.
With `CC(=O)c1c(C)c2cnc(Nc3ccn(C)n3)nc2n(C2CCCC2)c1=O`, the “%Inh” value was found to be 0%.
Take `Cc1nccc(-c2c(-c3ccc(F)cc3)ncn2CCCN2CCOCC2)n1.Cl` [SB-282975]: the “%Inh” value is given as 0%.
Consider `COc1ccc(CSc2nnc(-c3ccc4c(c3)CCO4)o2)cc1`, for which the “%Inh” value turned out to be 8%.
`Cc1ccc(NC(=O)Nc2ccc(Cl)cc2)cc1-c1ccc(C(=O)Nc2ccncc2)cc1` [GSK1398472]: the “%Inh” value was 0%.

(Values after paper PMC5540273 (PLoS ONE, 2017).)
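Note: KINOMEscan kinase panel screen.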
